# From PubChem BioAssay
# In the library only some 1.6% were active in any assay of this set; here they are far more common.
# KCNQ2 pot: potentiators of rat KCNQ2 potassium channel. Potassium voltage-gated channel subfamily KQT member 2 (Rattus norvegicus), O88943. CHO-K1 KCNQ2, FluxOR thallium flux fluorescence; active compounds read high. B-score at 10 µM. 0.54% of 310,000 active;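 active means fluorescence ratio B-score at least 3 SD of library B-scores, with initial fluorescence B-score within 3 of them, cut at about 5.3 in these data; same plate scores as AID 2156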;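 further: B-score of peak minus minimum over baseline fluorescence ratio after K+ and Tl+ stimulus; positive B-score means potentiation of KCNQ2 with more thallium influx and brighter signal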
# Target sequence (O88943 whole entry, looked up): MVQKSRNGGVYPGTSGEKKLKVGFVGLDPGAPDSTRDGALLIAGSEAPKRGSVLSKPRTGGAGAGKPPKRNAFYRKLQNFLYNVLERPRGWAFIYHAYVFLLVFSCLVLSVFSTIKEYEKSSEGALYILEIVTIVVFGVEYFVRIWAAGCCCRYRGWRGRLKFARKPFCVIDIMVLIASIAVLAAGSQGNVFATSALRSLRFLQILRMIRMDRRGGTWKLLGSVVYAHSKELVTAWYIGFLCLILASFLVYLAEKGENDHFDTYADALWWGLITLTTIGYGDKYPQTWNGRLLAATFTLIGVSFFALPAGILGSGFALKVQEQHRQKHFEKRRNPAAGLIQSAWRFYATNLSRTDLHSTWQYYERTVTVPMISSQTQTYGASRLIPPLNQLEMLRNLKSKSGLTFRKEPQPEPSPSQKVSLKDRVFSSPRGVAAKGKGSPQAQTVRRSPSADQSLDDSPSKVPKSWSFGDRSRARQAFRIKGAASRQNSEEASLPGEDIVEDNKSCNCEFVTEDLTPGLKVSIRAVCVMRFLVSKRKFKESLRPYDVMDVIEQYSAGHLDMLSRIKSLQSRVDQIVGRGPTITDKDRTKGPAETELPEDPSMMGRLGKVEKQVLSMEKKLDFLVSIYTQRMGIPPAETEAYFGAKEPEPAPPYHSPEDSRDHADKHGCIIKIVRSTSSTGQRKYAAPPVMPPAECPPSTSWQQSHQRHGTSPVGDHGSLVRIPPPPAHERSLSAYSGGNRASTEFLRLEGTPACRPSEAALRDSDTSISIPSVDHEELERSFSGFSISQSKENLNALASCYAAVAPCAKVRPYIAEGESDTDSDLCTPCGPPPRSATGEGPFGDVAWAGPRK
# KCNQ2 block: rat KCNQ2 potassium channel inhibitors, primary screen, cell-based, CHO-K1, FluxOR thallium flux, B-score. 20 min; active compounds read low. 1.1% of 310,000 active. Potassium voltage-gated channel subfamily KQT member 2 (Rattus norvegicus), O88943. B-score at 10 µM. AID 2156, 2009;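 active means fluorescence ratio B-score at most minus 3 library SDs, with starting brightness B-score within 2 library SDs, cut at about -5.5 in these data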
# Starred values were filed as active, the others as inactive; i = inactive; · = no result shown.
SMILES,KCNQ2 pot,KCNQ2 block
Cc1ccc(CCNC(=O)C2CCN(S(=O)(=O)c3ccc4c(c3)NC(=O)C(C)S4)CC2)cc1 (configuration not stated),1.4,i
Cc1cccc(N=Cc2cc3c(cc2[N+](=O)[O-])OCO3)c1,-6.5,-6.5*
Cc1oc(-c2ccccc2F)nc1CN1CCC(C(=O)NC2CCCc3ccccc32)CC1 (configuration not stated),-7.3,-7.3*
O=C(Nc1ccc(F)cc1)C1CC(=O)n2c(nc3ccccc32)N1 (configuration not stated),0.63,i
O=C(CCC(=O)c1cccs1)NCc1cccc(Cl)c1,-6.3,-6.3*
CCCCNC(=O)CCCn1c(=S)[nH]c2cc3c(cc2c1=O)OCO3,·,i
CCOC(=O)C1=C(C)NC(C)=C(C(=O)OC)C1c1cccc([N+](=O)[O-])c1 (configuration not stated),·,i
O=C(CSc1nc2ccccc2nc1N1CCCCC1)N1CCN(c2ccccc2)CC1,-7.7,-7.7*
Cc1ncc(CN2CCCCC2C(=O)Nc2ccc(Oc3ccccc3)nc2)cn1 (configuration not stated),0.05,i
COc1ccc(C(=O)N/C(=C\c2ccco2)C(=O)OCc2ccco2)cc1,1.3,i
COc1ccc(NC(=O)CSc2nnc(-c3ccoc3C)n2CCc2ccccc2)cc1,·,i
CCN(CC(=O)NCc1ccc(F)cc1)C(=O)c1oc2ccccc2c1C,·,i
Cc1c(C(=O)N(C)Cc2ccccc2)oc2c(Cl)cccc12,·,i
CC(/C=C1\SC(=S)N(NC(=O)c2ccccc2C)C1=O)=C\c1ccccc1,·,i
Cc1cccc(C(=O)NCCN2CCCC2)c1,·,i
N#Cc1c(-c2ccccc2)nc(SCc2ccc(Cl)cc2)[nH]c1=O,3.6,i
Cc1ccsc1C(=O)N1CCCC(N2CCN(c3cccc(Cl)c3)CC2)C1 (configuration not stated),-7.1,-7.1*
N#C/C(=C\c1cc(Br)ccc1F)C(=O)NC1CC1,-6.1,-6.1*
CC(C)OC(=O)c1c(NC(=O)c2ccco2)sc2c1CCCCC2,-6.3,-6.3*
N#Cc1c(/N=C/c2cccs2)sc2c1CCCCC2,-6.1,-6.1*
Cc1ccnc(NC(=O)CCC(=O)N(CC(=O)NC(C)(C)C)Cc2ccc3c(c2)OCO3)c1,·,i
CCCn1c(SCC#N)nc2c(c1=O)C1(CCCC1)Cc1ccccc1-2,-6.4,-6.4*
Cc1ccc(OCC(=O)N/N=C2\CCOc3c(C)cccc32)cc1,-6.8,-6.8*
O=C(O)CCc1ccc(-c2ccc(Br)cc2)o1,0.57,i
CC1(C)CC(c2nc(-c3ccc(Cl)cc3)cs2)CCS1 (configuration not stated),-6.4,-6.4*
SMILES,KCNQ2 pot,KCNQ2 block
COC(=O)c1c(NC(=O)c2ccco2)sc2c1CCC2,·,i
CCCC(=O)N1c2ccccc2C(=C2SC(C(=O)OC)=C(C(=O)OC)S2)C(=S)C1(C)C,-7.9,-7.9*
CC(C)c1nc(SCC(=O)Nc2nccs2)c2ccccc2n1,0.11,i
Fc1ccc(Nc2nc(N3CCOCC3)c3ccccc3n2)cc1,·,i
Cc1ccc2nc(-c3ccc(S(=O)(=O)N4CCOCC4)cc3)cn2c1,·,i
O=C(Nc1cccc(C(F)(F)F)c1)c1csc(-c2ccncc2)n1,0.48,i
C=CCN(c1cccc(C(F)(F)F)c1)S(=O)(=O)c1cccc(C(=O)OCC(=O)NCCC)c1,6.6*,i
Clc1ccc(-c2nnc(-c3ccco3)nc2N2CCCCC2)cc1,·,i
Cc1nn(Cc2ccc(C(=O)N3c4ccc(F)cc4CCC3C)o2)c(C)c1Br (configuration not stated),-7.6,-7.6*
COc1cc2c(cc1OC)CN(CC(=O)NC(=O)NCc1ccco1)CC2,0.67,i
COc1ccc(C(=O)Nc2ccccc2-c2ccccc2)cc1Cl,-6.2,-6.2*
COc1ccccc1N1CCN(CCC(=O)Nc2ccc(F)cc2)CC1,·,i
CCN(CC)S(=O)(=O)c1cc(-c2nnc(-c3ccc(Br)cc3)o2)ccc1Cl,-6.1,-6.1*
CC(=C\C(=O)O)/C(=C/c1ccco1)C(=O)O,0.91,i
COc1ccc(-c2c(C(C)=O)c(C)n(C)c2C)cc1,0.65,i
Cc1ccccc1Cn1c(C(=O)OC(C)C)cc2c1ccn2C,·,i
O=C(NCc1nc2ccccc2[nH]1)c1ccccc1F,1.1,i
CCCC(=O)Nc1ccc(C#Cc2ccccc2)cc1,·,i
O=C(/C(=C\c1ccccc1)c1nc2ccccc2[nH]1)c1ccc(Cl)cc1,0.99,i
O=c1[nH]nnc2c1sc1nc(N3CCOCC3)c3c(c12)CCCC3,1.7,i
CCCCSc1nc(C)cc(SCC(=O)N/N=C/c2cccc(OC)c2O)n1,6.3*,i
COCCn1c(SCc2nc3ccccc3c(=O)[nH]2)nc2ccccc2c1=O,0.71,i
COc1ccc(NC(=O)c2ccc3nc(-c4ccccc4)c(-c4ccccc4)nc3c2)c(OC)c1,·,i
Fc1cccc(-c2cc3nc4c(c(N5CCC6(CC5)OCCO6)n3n2)CCCC4)c1,-6.6,-6.6*
COc1ccc(-c2csc(NC(=S)NC(=O)c3cc4ccccc4o3)n2)cc1Br,2.8,i
SMILES,KCNQ2 pot,KCNQ2 block
CCN(CC)c1ccc(NC(=O)CSc2ccsc2[N+](=O)[O-])c(C)c1,5.5*,i
CCOC(=O)N1CCN(C(=O)c2cc(Cl)c(Cl)cc2C(=O)O)CC1,·,i
COC(=O)c1ccc(Cl)c(NC(=O)CSc2ncn[nH]2)c1,·,i
Oc1[nH]c2ccccc2c1N=Nc1nc2ccccc2s1,4.9,i
COc1ccccc1N=NC1=C(O)CC(C)(C)CC1=O,·,i
O=C(NCCCN1CCOCC1)c1ccccc1N1C(=O)[C@@H]2Cc3c([nH]c4ccccc34)C(c3cccc(Cl)c3)N2C1=O (some centres not stated),-5.6,-5.6*
Cc1cccc(C(=O)NNC(=S)NC(=O)c2ccccc2)c1,0.69,i
COCCC(=O)N1CCCC(C(=O)c2ccc(C(F)(F)F)cc2)C1 (configuration not stated),6.8*,i
O=C(CCN1CCc2ccccc2C(c2ccccc2)C1)c1ccc2c(c1)OCCO2 (configuration not stated),·,i
COc1ccccc1N1CCN(CCN2C(=O)CC3(CCCC3)CC2=O)CC1,0.12,i
Cc1ccc(S(=O)(=O)CCC(=O)OCc2nc(N)nc(Nc3ccccc3C)n2)cc1,1.3,i
